# Experimental data: the supplement of paper PMC12636033
# ± gives the standard deviation of the averaged measurements. The full ranking holds about 33,000 sequences; the median of “E-score (rank enrichment, -0.5 to 0.5)” is about -0.0075, and the highest 2% start at about 0.23. This excerpt belongs to a sample that is enriched for the highest values.
# Tested on: WT Max(13-93) synthetic (M65Nle)
# Experiment: PBM 8-mer E-score (E-score (rank enrichment, -0.5 to 0.5)); higher = stronger preferential binding
# Method: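 Protein binding microarray (universal PBM chip covering all 10-mers in fixed probe flanks) with chemically synthesized human Max(13-93) bHLH-LZ analogs (not full-length Max) bearing noncanonical residues (hArg, Tha, Aib, Nle at 65) and aromatic Cys staples. Read-out per 8-mer (and its reverse complement): E-score (rank-based enrichment, -0.5 to 0.5) and Z-score of median probe intensity.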
row,Sequence,PBM 8-mer E-score
1,CATTCCGG,-0.206 ± 0.049
2,CACAACAA,0.17 ± 0.053
3,AAAATGTG,0.205 ± 0.015
4,CCGTAGCC,-0.216 ± 0.071
5,TAAAGTAA,0.05 ± 0.016
6,AAGCTCCC,-0.171 ± 0.036
7,AGGTGTTG,-0.0777 ± 0.036
8,AACGTGAT,0.268 ± 0.014
9,GCGTGGAC,0.122 ± 0.16
10,CAAGTGGG,0.0824 ± 0.037
11,ACGTGTGA,0.192 ± 0.054
12,ACGGGGAG,0.0661 ± 0.065
13,CACGCTCG,0.266 ± 0.035
14,AACGTAAC,0.192 ± 0.0073
15,AATGCATT,0.345 ± 0.024
16,ACGTTTTC,0.116 ± 0.034
17,GGTGTGTA,0.0087 ± 0.0056
18,AGTTGCTC,-0.143 ± 0.047
19,CGTACCAG,-0.0661 ± 0.0056
20,AAAGTATT,0.118 ± 0.043
21,TCACATGA,0.229 ± 0.011
22,CTGAAAAA,-0.141 ± 0.0094

row,Sequence,PBM 8-mer E-score
1,AATTAATT,0.262 ± 0.088
2,GACTTCTA,-0.0184 ± 0.13
3,ACATATGG,0.155 ± 0.071
4,ATGTTTCC,0.225 ± 0.092
5,AATGGTTA,0.147 ± 0.038
6,AACAATTC,0.146 ± 0.012
7,ACGTTATA,0.241 ± 0.038
8,ACCATATA,0.248 ± 0.043
9,CTTGGGAC,-0.183 ± 0.081
10,CTTTTCAC,0.241 ± 0.17
11,CCGACACA,-0.052 ± 0.075
12,CATATAGA,0.166 ± 0.049
13,CCCTGGCG,-0.198 ± 0.061
14,CTGTTTAC,0.0925 ± 0.099
15,CCATGGTC,0.0328 ± 0.1
16,ATACGATC,-0.0258 ± 0.1
17,ACTGAGAC,-0.109 ± 0.043
18,GGCTAGAC,-0.217 ± 0.07
19,CATCATTA,0.238 ± 0.034
20,ACGGCGGC,-0.238 ± 0.059
21,CCGTGGTA,-0.0399 ± 0.0038
22,CCATGGTA,0.0299 ± 0.078

row,Sequence,PBM 8-mer E-score
1,ATTACTAC,0.264 ± 0.03
2,AGTTTCAA,-0.0849 ± 0.1
3,CACGTGGC,0.4858 ± 0.0018
4,ATGTAATA,0.25 ± 0.011
5,GACGTAAA,0.0324 ± 0.088
6,CCAAGGCG,-0.191 ± 0.077
7,GCGTGACC,0.075 ± 0.14
8,CCGCCCGG,-0.265 ± 0.039
9,CATGCACA,0.353 ± 0.0061
10,AAGAGTAA,0.0887 ± 0.095
11,AATAGAGG,0.00232 ± 0.055
12,CCGCCTCA,-0.108 ± 0.14
13,AAATCTCG,0.017 ± 0.054
14,ACATAAAA,0.192 ± 0.085
15,CTCGATAA,-0.0814 ± 0.087
16,GAAAACAA,0.206 ± 0.059
17,CTTAATTA,0.0675 ± 0.075
18,AACGTGAC,0.205 ± 0.016
19,ACTTGGCT,-0.128 ± 0.062
20,CCATGTCC,-0.0654 ± 0.065
21,CGCGTGCA,0.285 ± 0.03
22,AGTAAACG,0.0125 ± 0.018

row,Sequence,PBM 8-mer E-score
1,TAAGATAA,0.018 ± 0.049
2,AATGCTGG,0.0745 ± 0.034
3,AAATAAGT,0.126 ± 0.0013
4,GAAGTAGA,0.0186 ± 0.0018
5,GCACGACA,-0.0608 ± 0.098
6,CGTGTCAA,0.0498 ± 0.015
7,CTCAAGAG,-0.266 ± 0.032
8,ATAACGTG,0.261 ± 0.046
9,GAAGAATA,0.104 ± 0.034
10,GGGATGAA,-0.0123 ± 0.093
11,ACATGCAC,0.244 ± 0.065
12,CAACAAGA,0.0122 ± 0.26
13,GTCTCTAA,-0.108 ± 0.17
14,CTACATTC,0.0193 ± 0.054
15,CAGCGCCA,-0.237 ± 0.0045
16,AAGTGTTG,0.2 ± 0.0011
17,GATTATTA,0.146 ± 0.14
18,CACATGTC,0.186 ± 0.026
19,GGCGCCAC,-0.0393 ± 0.073
20,ATAGTCAG,0.0518 ± 0.079
